Legend:
Experiment in all cases: PBM binding z-score (relative to random genomic background probes); higher = stronger binding; sequences stand for … in GC…GCGATTGACAGCGTAGAATGAAGG
[1] = system: FXR:RXRa (NR concentration 270 nM, RXRa partner concentration 90 nM)
Summary of the method: (§1)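 Binding buffer was PBS pH 7.4 with 2% milk, 0.02% Triton X-100, 1 mM DTT, 0.2 mg/mL BSA and 0.4 mg/ml salmon testes DNA. In it, ligand-free nuclear receptor dimers were incubated 1 h on custom Agilent 4×180K protein-binding microarrays carrying double-stranded probes. Antibodies against each partner (one per run) detected binding, and z-scores were calculated against random background probes after regression normalization of scanned fluorescence.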

[2] = system: LXRa:RXRa (NR concentration 270 nM, RXRa partner concentration 90 nM)
Summary of the method: as §1

[3] = system: LXRa homodimer (NR concentration 270 nM)
Summary of the method: as §1

[4] = system: LXRb:RXRa (NR concentration 270 nM, RXRa partner concentration 90 nM)
Summary of the method: as §1

[5] = system: LXRb homodimer (NR concentration 270 nM)
Summary of the method: as §1

[6] = system: PPARa:RXRa (NR concentration 270 nM, RXRa partner concentration 90 nM)
Summary of the method: as §1

[7] = system: PPARg:RXRa (NR concentration 180 nM, RXRa partner concentration 90 nM)
Summary of the method: as §1

[8] = system: PPARg:RXRa 270nM:90nM, anti-RXR (NR concentration 270 nM, RXRa partner concentration 90 nM)
Summary of the method: as §1

[9] = system: PPARg:RXRa 30nM:10nM, anti-RXR (NR concentration 30 nM, RXRa partner concentration 10 nM)
Summary of the method: as §1

[10] = system: PPARg:RXRa 90nM:30nM, anti-RXR (NR concentration 90 nM, RXRa partner concentration 30 nM)
Summary of the method: as §1

[11] = system: PPARg:RXRa DBDmut IVT, anti-RXR (DBD mutation: RXRa K156A/R161A, NR concentration 270 nM, RXRa partner concentration 90 nM)
Summary of the method: as §1

[12] = system: PPARg:RXRa IVT, anti-PPARg (NR concentration 270 nM, RXRa partner concentration 90 nM)
Summary of the method: as §1

[13] = system: PPARg DBDmut:RXRa IVT, anti-PPARg (DBD mutation: PPARg1 K132A/R137A, NR concentration 270 nM, RXRa partner concentration 90 nM)
Summary of the method: as §1

[14] = system: PPARg DBDmut IVT, anti-PPARg (DBD mutation: PPARg1 K132A/R137A, NR concentration 270 nM)
Summary of the method: as §1

[15] = system: PPARg homodimer (NR concentration 180 nM)
Summary of the method: as §1

[16] = system: PXR:RXRa (NR concentration 270 nM, RXRa partner concentration 90 nM)
Summary of the method: as §1

[17] = system: PXR homodimer (NR concentration 270 nM)
Summary of the method: as §1

[18] = system: RARa:RXR (NR concentration 270 nM, RXRa partner concentration 90 nM)
Summary of the method: as §1

[19] = system: RARa homodimer (NR concentration 270 nM)
Summary of the method: as §1

[20] = system: RARb:RXRa (NR concentration 270 nM, RXRa partner concentration 90 nM)
Summary of the method: as §1

CGAACTAGGTCATCCAGGACTGTGAATACATTGA
PBM binding z-score [1]: 4.52
PBM binding z-score [2]: 2.4
PBM binding z-score [3]: 0.426
PBM binding z-score [4]: 2.06
PBM binding z-score [5]: 0.107
PBM binding z-score [6]: 4.84
PBM binding z-score [7]: 7.64
PBM binding z-score [8]: 6.38
PBM binding z-score [9]: 4.23
PBM binding z-score [10]: 5.82
PBM binding z-score [11]: 8.21
PBM binding z-score [12]: 8.17
PBM binding z-score [13]: 6.94
PBM binding z-score [14]: 2.3
PBM binding z-score [15]: 3.35
PBM binding z-score [16]: 1.48
PBM binding z-score [17]: 0.582
PBM binding z-score [18]: 2.24
PBM binding z-score [19]: 0.701
PBM binding z-score [20]: 3.73

GCTAGCAGGCCATTTGGGTAACTCAATGACGGGC
PBM binding z-score [1]: -0.758
PBM binding z-score [2]: -0.699
PBM binding z-score [3]: -0.371
PBM binding z-score [4]: -0.899
PBM binding z-score [5]: -0.88
PBM binding z-score [6]: -0.267
PBM binding z-score [7]: 0.519
PBM binding z-score [8]: -0.594
PBM binding z-score [9]: -0.844
PBM binding z-score [10]: -0.634
PBM binding z-score [11]: 1.07
PBM binding z-score [12]: 0.155
PBM binding z-score [13]: -0.238
PBM binding z-score [14]: -1.22
PBM binding z-score [15]: -0.806
PBM binding z-score [16]: -0.696
PBM binding z-score [17]: -0.721
PBM binding z-score [18]: -0.454
PBM binding z-score [19]: -1.37
PBM binding z-score [20]: -0.258

TCTAGTTGGTCACGGAGGTGACACACGACGGGTA
PBM binding z-score [1]: 1.04
PBM binding z-score [2]: 0.805
PBM binding z-score [3]: -0.0469
PBM binding z-score [4]: 0.335
PBM binding z-score [5]: 0.00515
PBM binding z-score [6]: 1.43
PBM binding z-score [7]: 1.64
PBM binding z-score [8]: 1.98
PBM binding z-score [9]: 2.83
PBM binding z-score [10]: 2.24
PBM binding z-score [11]: 2.02
PBM binding z-score [12]: 3.37
PBM binding z-score [13]: 1.22
PBM binding z-score [14]: 0.542
PBM binding z-score [15]: 1.15
PBM binding z-score [16]: 0.71
PBM binding z-score [17]: -0.119
PBM binding z-score [18]: 0.781
PBM binding z-score [19]: 0.338
PBM binding z-score [20]: 1.82

ACAGACAGGTGGTGAAGGTAACTCAGGCTATCAT
PBM binding z-score [1]: -0.0169
PBM binding z-score [2]: -0.306
PBM binding z-score [3]: -0.324
PBM binding z-score [4]: -0.0742
PBM binding z-score [5]: -0.476
PBM binding z-score [6]: -0.288
PBM binding z-score [7]: 0.473
PBM binding z-score [8]: -0.194
PBM binding z-score [9]: -0.095
PBM binding z-score [10]: -0.321
PBM binding z-score [11]: -0.597
PBM binding z-score [12]: 0.0629
PBM binding z-score [13]: -0.371
PBM binding z-score [14]: -0.55
PBM binding z-score [15]: 0.0722
PBM binding z-score [16]: -0.271
PBM binding z-score [17]: 0.0248
PBM binding z-score [18]: -0.15
PBM binding z-score [19]: 0.517
PBM binding z-score [20]: -0.142

CCGAGTAGGTTATGGGGCATTCAAGCAACGGTGA
PBM binding z-score [1]: 0.071
PBM binding z-score [2]: 0.506
PBM binding z-score [3]: -0.128
PBM binding z-score [4]: 0.732
PBM binding z-score [5]: 0.278
PBM binding z-score [6]: 2.1
PBM binding z-score [7]: 3.82
PBM binding z-score [8]: 4.64
PBM binding z-score [9]: 2.45
PBM binding z-score [10]: 4.67
PBM binding z-score [11]: 3.32
PBM binding z-score [12]: 3.2
PBM binding z-score [13]: -0.98
PBM binding z-score [14]: 0.0415
PBM binding z-score [15]: 1.36
PBM binding z-score [16]: -0.0285
PBM binding z-score [17]: -0.292
PBM binding z-score [18]: 0.26
PBM binding z-score [19]: -0.114
PBM binding z-score [20]: 1.08

GCTCACGGGTCAAAGGTTATAGCATGAATAGAAT
PBM binding z-score [1]: 7.17
PBM binding z-score [2]: 5.69
PBM binding z-score [3]: 0.496
PBM binding z-score [4]: 5.67
PBM binding z-score [5]: 0.379
PBM binding z-score [6]: 6.85
PBM binding z-score [7]: 9.36
PBM binding z-score [8]: 8.27
PBM binding z-score [9]: 6.88
PBM binding z-score [10]: 8.29
PBM binding z-score [11]: 2.57
PBM binding z-score [12]: 4.03
PBM binding z-score [13]: 0.462
PBM binding z-score [14]: 0.56
PBM binding z-score [15]: 2.09
PBM binding z-score [16]: 6.14
PBM binding z-score [17]: 0.22
PBM binding z-score [18]: 8.47
PBM binding z-score [19]: 0.284
PBM binding z-score [20]: 4.46

Source: the supplement of paper PMC6555819
